The values below come from PubChem BioAssay (NCATS).

Results filed as inconclusive are left out. A call without a number means that no potency is given here. Calls of active or inactive are those of the source. Calls follow the shape of the dose curve; as a rule, active = well fitted inhibition curve with a large enough effect; inconclusive = small, poorly fitted or top-dose-only effect; inactive = no such curve, though single readings can be large or run the other way.

A short description of the assay: NS1 protein of Zika virus - qHTS assay to identify small molecule inhibitors in human HEK 293 cells (AID 1347053). Also: nearly all actives have a fitted effect of over 55% in size. As to conditions: HEK293 ZIKV MR766 infection, NS1 TR-FRET, 24 h; series mostly up to 46.1 µM. An outline of the steps: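 Compound-treated (1 h pre-infection) HEK 293 cells infected with ZIKV MR766, MOI = 0.5; after 24 h at 37 C, NS1 read by TR-FRET; data normalized to uninfected and infected controls.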
A general note: qHTS replaces the single test concentration by a dilution series.
Regarding `CC(Cc1ccccc1)NCc1ccccc1Cl` (stereo unspecified), the Potency result is “inactive”. On to `CCN(Cc1ccc(Cl)nc1)/C(=C/[N+](=O)[O-])NC`, for which the Potency entry is “inactive”. The same measure for `Cc1ccc(N=CN(C)C=Nc2ccc(C)cc2C)c(C)c1`: “inactive”; for `CN1C(=O)CN=C(c2ccccc2)c2cc(Cl)ccc21`: “inactive”; for `Nc1ccccc1C(=O)OCC(O)CO` (stereo unspecified): “inactive”. As to `OC(c1ccccc1)(c1ccccc1)C1CCNCC1`, the Potency entry was “inactive”. As for `O=C(CCCCl)c1ccc(F)cc1`, the Potency entry is “inactive”. In the case of `CCO[C@H]1O[C@@H]2OC3(C)CC[C@H]4[C@H](C)CC[C@@H]([C@H]1C)[C@@]24OO3`, the Potency entry was “inactive”. As for `C1CN2CCC1CC2`, the Potency entry is “inactive”. Turning to `CCOC(=O)C1(c2ccccc2)CCN(CCc2ccc(N)cc2)CC1`, the Potency result is “inactive”.

Regarding `Clc1ccc(CSC(Cn2ccnc2)c2ccc(Cl)cc2Cl)cc1` (stereo unspecified), the Potency entry is “inactive”. `O=C1NCN(c2ccccc2)C12CCN(CCCOc1ccc(F)cc1)CC2`: the Potency entry is “inactive”. Turning to `NCc1cccnc1`, the Potency entry was “inactive”.

In the case of `CC(C)(O)C(Cl)(Cl)Cl`, the Potency entry was “inactive”. Regarding `CC(Cc1ccc2c(c1)OCO2)NO` (stereo unspecified), the Potency entry is “inactive”.

`CCC1(c2cccc(O)c2)CCCCN(C)C1` (stereo unspecified): the Potency result is “inactive”.

In the case of `CC1=C2[C@H]3OC(=O)[C@@H](C)[C@@H]3CC[C@@]2(C)C=CC1=O`, the Potency entry is “inactive”.

Take `COc1cc(CC(C)N)cc2c1OCO2` (stereo unspecified): the Potency entry is “inactive”. The value for `CNC(=O)Oc1cccc2ccccc12` was “inactive”. For `CCC1(CC)C(=O)NC(=O)NC1=O`, the Potency entry was “inactive”. As for `CCNc1nc(Cl)nc(NCC)n1`, the Potency result is “inactive”.
